Bioassay records (PubChem)
HEK293 tox: Cytotoxic Profiling in HEK 293 Cell Line of Diverse Libraries Using Quantitative High-Throughput Screening; HEK 293 viability, ATP luminescence (CellTiter-Glo), 48-72 h; Potency, µM (titrated, usually from 115 µM), most hits filed as inhibitors; hit rate 6.6% among 94,000; further: nearly all actives have a fitted effect of over 60% in size
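Pintool-delivered compounds were incubated with HEK 293 cells (250 cells/well) at 37 degree Celsius for 48 or 72 hr. ATP-dependent luminescence (CellTiter-Glo) then reported remaining viable cells.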
SNCA expr inh: Primary qHTS assay for inhibitors of alpha-synuclein gene (SNCA) expression | HEK-293 SNCA-luciferase knock-in, luminescence, 24 h | Potency, µM (highest dose often 57.2 µM), actives largely listed as inhibitors | hit rate 0.17% among 140,000 | AID 1671194, 2021; further: nearly all actives have a fitted effect of over 45% in size
NIH3T3 tox: Cytotoxic Profiling in NIH 3T3 Cell Line of Diverse Libraries Using Quantitative High-Throughput Screening | Potency, µM (highest dose often 96.7 µM), hits mostly inhibitors | NIH 3T3 viability, CellTiter-Glo ATP luminescence, 48-72 h | AID 1345082, 2018 | hit rate 4.3% among 94,000; further: nearly all actives have a fitted effect of over 55% in size
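NIH 3T3 cells at 400 cells/well received 23 nL of compound by pintool and were incubated 48 or 72 h at 37 °C. Viability was read as ATP-coupled CellTiter-Glo luminescence.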
FLuc inh-1: Firefly luciferase inhibition profiling of diverse chemical library using quantitative high-throughput screening | Luciferin 4-monooxygenase (Photinus pyralis), P08659 | Potency, µM (doses to about 115 µM), usual class: inhibitors | purified P. pyralis luciferase, luminescence, biochemical | hit rate 2.5% among 76,000; further: nearly all actives have a fitted effect of over 65% in size
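Luminescence read by CCD imager after adding enzyme (10nM final) to wells holding compound, titrated in qHTS. Substrates 10uM each D-luciferin and ATP; buffer 50mM Tris acetate pH 7.5, 10mM Mg acetate, Tween-20, BSA.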
IP6K1 inhibitor: Primary qHTS assay for small molecule inhibitors of Inositol hexaphosphate kinase 1 (IP6K1) | IP6K1 kinase, ADP-Glo luminescence, 2 h; hits give low values | activity change, % (series mostly up to about 58 µM) | hit rate 0.81% among 140,000; in the data active means activity change below about -25%
Target sequence (Q92551 whole entry, looked up): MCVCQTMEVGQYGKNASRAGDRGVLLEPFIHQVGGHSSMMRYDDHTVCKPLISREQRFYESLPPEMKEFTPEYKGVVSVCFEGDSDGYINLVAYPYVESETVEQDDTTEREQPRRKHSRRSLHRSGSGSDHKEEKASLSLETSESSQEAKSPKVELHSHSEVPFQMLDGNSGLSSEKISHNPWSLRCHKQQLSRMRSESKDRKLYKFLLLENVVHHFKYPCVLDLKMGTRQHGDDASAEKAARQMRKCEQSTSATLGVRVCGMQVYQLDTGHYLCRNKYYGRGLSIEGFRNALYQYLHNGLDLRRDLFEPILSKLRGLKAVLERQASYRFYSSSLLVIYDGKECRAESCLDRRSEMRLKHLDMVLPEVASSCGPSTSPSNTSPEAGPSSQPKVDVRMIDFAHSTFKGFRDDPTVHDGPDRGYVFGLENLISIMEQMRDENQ
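ADP-Glo luminescence measures ADP made by human IP6K1 during a 2 h RT reaction with ATP/IP6 (mix at 1.3 mM/130 uM); top library doses 57.5 and 19.1 uM final.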
HEK293 viab: GF-AFC viability counterscreen for inhibitors of alpha-synuclein gene (SNCA) expression; HEK-293-SNCA-luc viability, GF-AFC fluorescence, 24 h; Potency, µM (titrated, usually from 57.1 µM), usual class: cytotoxic; hit rate 0.12% among 150,000; AID 1671193, 2021; further: nearly all actives have a fitted effect of over 30% in size
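HEK-293-SNCA-luc cells (1500/well) plated 24 h, then exposed 24 h to a dilution series; GF-AFC added 30 min at 37C, fluorescence 405/540 nm; normalised to medium-only and DMSO wells, Hill fit.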
FLuc SDR -ATP: Firefly luciferase (FLuc-C-HiBiT) SDR gain of signal screen - without ATP; shares compounds with FLuc inh-1; Purified FLuc-C-HiBiT, Nano-Glo HiBiT luminescence, no ATP; Potency, µM (top dose mostly 32.7 µM), most hits filed as activators; hit rate 7.8% among 1,300; AID 1963318, 2024; further: nearly all actives have a fitted effect of over 55% in size
FLuc SDR ATP: Firefly luciferase (FLuc-C-HiBiT) SDR gain of signal screen - plus ATP | hit rate 8.7% among 1,300 | purified FLuc-C-HiBiT + ATP, HiBiT complementation luminescence | Potency, µM (highest dose often 32.7 µM), most hits filed as activators | shares compounds with FLuc inh-1 | AID 1963319, 2024;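 further: signal reports ligand binding via conformational change of the enzyme rather than luciferase catalysis; nearly all actives have a fitted effect of over 55% in size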
FLuc inh-2: Firefly luciferase (FLuc-C-HiBiT) enzymatic inhibition screen - Functional assay. purified FLuc-C-HiBiT enzyme, luciferin luminescence. AID 1963320, 2024. Potency, µM (series often up to 32.7 µM), most hits filed as inhibitors. shares compounds with FLuc inh-1. hit rate 42% among 1,300; further: nearly all actives have a fitted effect of over 70% in size
Each line names hits and unclear results; the compound was inactive in the other large screens (follow-up assays come after a bar, where shown). This is a sample that favours compounds with a hit; in the whole collection about 7.3% have one here. Unless noted, the call rests on the fitted dose curve; in most records, active means well fitted curve in the direction sought with a large enough effect; inconclusive means small, poorly fitted or top-dose-only effect, or another doubt; inactive means no such curve, though single readings can be large; an effect the other way counts as inactive or inconclusive.

COc1cccc(CC(=O)NCCn2ccn3nc(-c4ccc(C)c(C)c4)cc3c2=O)c1	HEK293 tox 79µM, NIH3T3 tox inconclusive, FLuc inh-1 13µM | FLuc SDR -ATP inactive | FLuc SDR ATP inactive | FLuc inh-2 inconclusive
CC1=C[C@@H](CNC(=O)c2ccncc2)[C@H](C(C)C)C[C@H]1CC(=O)N1CCOCC1	FLuc inh-1 12.6µM | FLuc SDR -ATP inactive | FLuc SDR ATP inactive | FLuc inh-2 inactive
O=c1oc2ccc(F)cc2cc1-c1nc(-c2cccs2)no1	none (no result: HEK293 tox, NIH3T3 tox, FLuc inh-1) | FLuc SDR -ATP inactive | FLuc SDR ATP inactive | FLuc inh-2 inconclusive
O[C@@H]1C[C@@H](c2nc(-c3ccncc3)no2)N(C2CCCCC2)C1	none
CN(C)c1cccc(-c2ncc3c(n2)OCCN(c2ccccc2)C3=O)c1	HEK293 tox inconclusive, NIH3T3 tox inconclusive, FLuc inh-1 1.58µM | FLuc SDR -ATP inconclusive | FLuc SDR ATP inconclusive | FLuc inh-2 12.8µM
COc1ccccc1NC(=O)Cn1c(C)ccc(NC(=O)Nc2ccc(C)cc2)c1=O	HEK293 tox inconclusive, NIH3T3 tox 22.4µM, FLuc inh-1 0.631µM | FLuc SDR -ATP inconclusive | FLuc SDR ATP inconclusive | FLuc inh-2 0.7µM
CC1=C[C@@H](CNCc2ccncc2)[C@H](C(C)C)C[C@H]1Cc1nnc(-c2ccc(C)cc2)o1	HEK293 tox inconclusive, SNCA expr inh inconclusive, NIH3T3 tox inconclusive, HEK293 viab inconclusive
Cc1c(NC(=O)c2cccc(Cl)c2Cl)cccc1-c1nc2ccccc2s1	none (no result: HEK293 tox, SNCA expr inh, NIH3T3 tox, FLuc inh-1, IP6K1 inhibitor, HEK293 viab) | FLuc SDR -ATP inactive | FLuc SDR ATP inactive | FLuc inh-2 inactive
COc1ccc(F)cc1-c1ccc(CN2CCC(N[S+](C)(=O)[O-])C2)cc1 (centres undefined)	HEK293 tox inconclusive, NIH3T3 tox inconclusive (no result: SNCA expr inh, FLuc inh-1, HEK293 viab)
COc1cccc2c1OCC(C(=O)NCCc1noc(-c3ccccc3)n1)C2 (centres undefined)	none
CN1c2cc(C(=O)Nc3cccc(F)c3)ccc2C(=O)N2CCCCCC21 (centres undefined)	HEK293 tox inconclusive, NIH3T3 tox inconclusive, FLuc inh-1 8.91µM | FLuc SDR -ATP inactive | FLuc SDR ATP inactive | FLuc inh-2 inconclusive
O=C(NCCCc1ccccc1)C1CCCN1Cc1ccc(-c2cncnc2)cc1 (centres undefined)	HEK293 tox inconclusive (no result: FLuc inh-1)
Cc1ccc(NC(=O)Nc2ccc(C)n(CC(=O)NC3CCCC3)c2=O)cc1	HEK293 tox inconclusive, NIH3T3 tox inconclusive, FLuc inh-1 0.398µM | FLuc SDR -ATP 1.57µM | FLuc SDR ATP inconclusive | FLuc inh-2 0.7µM
Oc1c(Br)cc(Br)cc1-c1nc2ccccc2s1	none (no result: HEK293 tox, NIH3T3 tox, FLuc inh-1) | FLuc SDR -ATP inactive | FLuc SDR ATP inactive | FLuc inh-2 inconclusive
c1ccc(-c2cn3c(n2)CO[C@@H](CNCc2cccs2)C3)cc1	HEK293 tox inconclusive, FLuc inh-1 5.6µM | FLuc SDR -ATP inactive | FLuc SDR ATP inactive | FLuc inh-2 inconclusive
CCOC(=O)C1(Cc2ccccc2)CCCN(C(=O)C#Cc2ccccc2)C1 (centres undefined)	HEK293 tox inconclusive
COc1ccc(-c2cn3nc(SCC(=O)Nc4cc(C)cc(C)c4)ccc3n2)cc1	none (no result: HEK293 tox, NIH3T3 tox, FLuc inh-1) | FLuc SDR -ATP inactive | FLuc SDR ATP inactive | FLuc inh-2 inconclusive
CCCC1c2nccn2CCCN1C(=O)c1occc1C (centres undefined)	none
Cc1ccc(NC(=O)Nc2ccccc2)c(=O)n1CC(=O)NCC1CCCO1 (centres undefined)	NIH3T3 tox inconclusive, FLuc inh-1 14.1µM | FLuc SDR -ATP inconclusive | FLuc SDR ATP inconclusive | FLuc inh-2 inconclusive
COc1cccc(-c2cc(C(=O)N(C)Cc3ccccc3)c3cnn(C)c3n2)c1	HEK293 tox inconclusive, NIH3T3 tox inconclusive (no result: SNCA expr inh, FLuc inh-1, HEK293 viab)
Cc1ccccc1CN1Cc2nc(-c3c(C)noc3C)ccc2OCC1=O	HEK293 tox inconclusive, NIH3T3 tox inconclusive
CC(C)(C)CNC1(Cc2cc(COc3ccccc3)on2)COC1	HEK293 tox inconclusive, NIH3T3 tox inconclusive
O=C(Nc1cccc(-c2nc3ccccc3[nH]2)c1)c1ccccc1F	none (no result: HEK293 tox, NIH3T3 tox, FLuc inh-1) | FLuc SDR -ATP inactive | FLuc SDR ATP inactive | FLuc inh-2 inconclusive
CNC(=O)Nc1ccc(C)n(CC(=O)N2CCN(c3cc(C)ccc3C)CC2)c1=O	HEK293 tox inconclusive
CN(c1ccccc1)C1CNC1	none (no result: FLuc inh-1)
Cc1cc2c(c(-c3nc4ccccc4s3)c1)OC(CNC(=O)CCc1cccnc1)C2 (centres undefined)	none (no result: HEK293 tox, SNCA expr inh, NIH3T3 tox, FLuc inh-1, IP6K1 inhibitor, HEK293 viab) | FLuc SDR -ATP inactive | FLuc SDR ATP inactive | FLuc inh-2 inconclusive
Cc1ccc(NC(=O)Nc2ccc(C)n(CC(=O)N3CCC(C)CC3)c2=O)cc1	HEK293 tox inconclusive, FLuc inh-1 4.47µM | FLuc SDR -ATP inconclusive | FLuc SDR ATP inconclusive | FLuc inh-2 3.94µM
C[C@@H]1C(=O)O[C@H]2[C@H]1CC[C@@]1(C)Cc3sc(NC(=O)c4ccncc4)nc3[C@@H](C)[C@H]21	HEK293 tox 56µM, NIH3T3 tox inconclusive, FLuc inh-1 0.5µM | FLuc SDR -ATP inconclusive | FLuc SDR ATP inconclusive | FLuc inh-2 0.57µM
O=S(=O)(c1cccc(C(F)(F)F)c1)n1c(/C=C/c2ccccc2)nc2ccccc21	none (no result: HEK293 tox, NIH3T3 tox, FLuc inh-1) | FLuc SDR -ATP 1.6µM | FLuc SDR ATP inconclusive | FLuc inh-2 0.56µM
O=C(c1ccc(F)cc1)N1CCC(C(=O)N2CCC(c3nc4ncccc4[nH]3)CC2)CC1	none (no result: FLuc inh-1)
CC(=O)Nc1ccc(NC(=O)c2c(C)oc3ccn(Cc4ccc(F)cc4)c(=O)c23)cc1	HEK293 tox inconclusive
COc1ccc(-c2ccc(C(=O)N3CCN(C(=O)c4ccccc4)CC3)cc2)nn1	none (no result: SNCA expr inh, FLuc inh-1, HEK293 viab)
CCCc1noc(-c2cn(C3CCN(C(=O)c4ccsc4)CC3)nn2)n1	HEK293 tox inconclusive, SNCA expr inh inconclusive, NIH3T3 tox inconclusive
CCN(Cc1ccccc1)C(=O)c1cc(COc2ccccc2)[nH]n1	HEK293 tox inconclusive, NIH3T3 tox inconclusive
